# Source: ChEMBL document CHEMBL1961873, “Compounds: GSK PKIS; Assays: Nanosyn kinase panel” (2012)
# Tests used:
# [1] = molecular target: Sphingosine kinase 1 (Homo sapiens) (UniProt Q9NYA1); details: at 1 µM;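 also: mean SPHK1 inhibition value reported from the GSK PKIS kinase panel screen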
# [2] = molecular target: T1, Sphingosine kinase 2 (Homo sapiens) (UniProt Q9NRA0); details: at 0.1 µM;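 also: values reported as mean percent inhibition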
# T1 sequence (whole entry): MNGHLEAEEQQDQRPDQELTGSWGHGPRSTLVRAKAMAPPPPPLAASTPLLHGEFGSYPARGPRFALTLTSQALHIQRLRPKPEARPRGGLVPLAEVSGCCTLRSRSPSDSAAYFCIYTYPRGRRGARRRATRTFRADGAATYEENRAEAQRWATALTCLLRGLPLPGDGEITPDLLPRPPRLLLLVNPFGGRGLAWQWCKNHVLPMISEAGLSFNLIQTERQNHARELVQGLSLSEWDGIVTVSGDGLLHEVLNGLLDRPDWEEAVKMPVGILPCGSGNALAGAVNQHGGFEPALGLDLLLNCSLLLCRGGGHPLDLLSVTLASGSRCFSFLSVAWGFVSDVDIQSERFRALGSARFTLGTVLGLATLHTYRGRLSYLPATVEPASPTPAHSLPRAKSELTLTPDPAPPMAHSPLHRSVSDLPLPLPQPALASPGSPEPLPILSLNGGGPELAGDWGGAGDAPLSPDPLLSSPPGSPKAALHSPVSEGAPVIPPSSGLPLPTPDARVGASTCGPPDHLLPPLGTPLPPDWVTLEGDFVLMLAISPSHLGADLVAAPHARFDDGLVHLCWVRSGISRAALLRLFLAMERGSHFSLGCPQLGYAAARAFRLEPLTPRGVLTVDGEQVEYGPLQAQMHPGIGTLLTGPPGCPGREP
# [3] = molecular target: Casein kinase II subunit alpha (Homo sapiens) (UniProt P68400); details: at 0.1 µM
# Casein kinase II subunit alpha (Homo sapiens), sequence (P68400 whole entry, looked up): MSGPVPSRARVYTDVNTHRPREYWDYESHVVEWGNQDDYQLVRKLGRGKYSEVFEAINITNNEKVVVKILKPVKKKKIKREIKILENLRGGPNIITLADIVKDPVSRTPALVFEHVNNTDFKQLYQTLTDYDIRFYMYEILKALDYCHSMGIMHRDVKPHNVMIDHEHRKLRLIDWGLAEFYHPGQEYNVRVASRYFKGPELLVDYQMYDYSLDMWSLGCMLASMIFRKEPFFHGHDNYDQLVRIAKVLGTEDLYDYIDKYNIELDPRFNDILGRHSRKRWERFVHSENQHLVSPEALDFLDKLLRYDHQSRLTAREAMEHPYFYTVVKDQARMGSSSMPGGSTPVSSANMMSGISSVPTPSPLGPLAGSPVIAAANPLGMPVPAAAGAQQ
# [4] = molecular target: Casein kinase II subunit alpha (Homo sapiens) (UniProt P68400); details: at 1 µM
# [5] = molecular target: T2, Inhibitor of nuclear factor kappa-B kinase subunit alpha (Homo sapiens) (UniProt O15111); details: at 0.1 µM
# T2 sequence (whole entry): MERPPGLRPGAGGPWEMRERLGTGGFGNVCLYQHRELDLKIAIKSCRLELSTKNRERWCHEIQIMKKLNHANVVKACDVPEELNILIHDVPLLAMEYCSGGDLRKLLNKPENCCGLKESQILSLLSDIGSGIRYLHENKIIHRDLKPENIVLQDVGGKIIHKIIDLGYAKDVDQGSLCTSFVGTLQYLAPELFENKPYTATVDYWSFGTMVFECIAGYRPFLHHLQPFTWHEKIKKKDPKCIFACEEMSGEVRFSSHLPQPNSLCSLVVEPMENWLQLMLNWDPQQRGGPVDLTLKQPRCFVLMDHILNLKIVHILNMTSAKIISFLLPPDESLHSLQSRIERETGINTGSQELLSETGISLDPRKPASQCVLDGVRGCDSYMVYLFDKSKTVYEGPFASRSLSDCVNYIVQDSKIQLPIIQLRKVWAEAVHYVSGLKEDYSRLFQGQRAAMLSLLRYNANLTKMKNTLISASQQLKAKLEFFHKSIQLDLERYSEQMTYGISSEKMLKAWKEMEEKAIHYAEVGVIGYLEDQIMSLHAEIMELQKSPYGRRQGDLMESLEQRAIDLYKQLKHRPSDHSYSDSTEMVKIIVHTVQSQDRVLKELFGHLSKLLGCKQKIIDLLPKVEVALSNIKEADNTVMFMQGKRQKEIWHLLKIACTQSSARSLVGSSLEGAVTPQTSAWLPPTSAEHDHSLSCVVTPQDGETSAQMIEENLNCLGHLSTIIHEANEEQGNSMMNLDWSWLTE
# [6] = molecular target: T2, Inhibitor of nuclear factor kappa-B kinase subunit alpha (Homo sapiens); details: at 1 µM
# [7] = molecular target: T3, Inhibitor of nuclear factor kappa-B kinase subunit beta (Homo sapiens) (UniProt O14920); details: at 0.1 µM
# T3 sequence (whole entry): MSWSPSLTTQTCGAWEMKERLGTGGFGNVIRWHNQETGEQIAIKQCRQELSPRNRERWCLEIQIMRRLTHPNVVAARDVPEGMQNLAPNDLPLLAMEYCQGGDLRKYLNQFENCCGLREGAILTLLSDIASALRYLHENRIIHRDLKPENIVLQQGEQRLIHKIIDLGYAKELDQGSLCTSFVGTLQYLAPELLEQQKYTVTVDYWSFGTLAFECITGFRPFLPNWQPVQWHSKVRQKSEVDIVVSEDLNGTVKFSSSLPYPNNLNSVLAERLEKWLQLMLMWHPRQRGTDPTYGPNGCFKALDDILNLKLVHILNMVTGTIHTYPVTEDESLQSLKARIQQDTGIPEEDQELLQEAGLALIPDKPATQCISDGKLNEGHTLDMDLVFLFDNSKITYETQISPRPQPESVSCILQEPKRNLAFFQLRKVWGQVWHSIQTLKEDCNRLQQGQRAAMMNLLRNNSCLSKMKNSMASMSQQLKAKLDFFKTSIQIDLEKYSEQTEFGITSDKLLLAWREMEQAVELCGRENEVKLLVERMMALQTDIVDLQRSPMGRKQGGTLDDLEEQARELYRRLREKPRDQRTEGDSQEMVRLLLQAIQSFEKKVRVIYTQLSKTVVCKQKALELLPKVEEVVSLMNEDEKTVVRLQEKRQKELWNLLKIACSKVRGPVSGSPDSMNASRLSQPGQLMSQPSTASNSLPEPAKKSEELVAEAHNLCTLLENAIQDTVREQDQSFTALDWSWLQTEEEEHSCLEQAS
# [8] = molecular target: T3, Inhibitor of nuclear factor kappa-B kinase subunit beta (Homo sapiens); details: at 1 µM
# [9] = molecular target: T4, Inhibitor of nuclear factor kappa-B kinase subunit epsilon (Homo sapiens) (UniProt Q14164); details: at 0.1 µM
# T4 sequence (whole entry): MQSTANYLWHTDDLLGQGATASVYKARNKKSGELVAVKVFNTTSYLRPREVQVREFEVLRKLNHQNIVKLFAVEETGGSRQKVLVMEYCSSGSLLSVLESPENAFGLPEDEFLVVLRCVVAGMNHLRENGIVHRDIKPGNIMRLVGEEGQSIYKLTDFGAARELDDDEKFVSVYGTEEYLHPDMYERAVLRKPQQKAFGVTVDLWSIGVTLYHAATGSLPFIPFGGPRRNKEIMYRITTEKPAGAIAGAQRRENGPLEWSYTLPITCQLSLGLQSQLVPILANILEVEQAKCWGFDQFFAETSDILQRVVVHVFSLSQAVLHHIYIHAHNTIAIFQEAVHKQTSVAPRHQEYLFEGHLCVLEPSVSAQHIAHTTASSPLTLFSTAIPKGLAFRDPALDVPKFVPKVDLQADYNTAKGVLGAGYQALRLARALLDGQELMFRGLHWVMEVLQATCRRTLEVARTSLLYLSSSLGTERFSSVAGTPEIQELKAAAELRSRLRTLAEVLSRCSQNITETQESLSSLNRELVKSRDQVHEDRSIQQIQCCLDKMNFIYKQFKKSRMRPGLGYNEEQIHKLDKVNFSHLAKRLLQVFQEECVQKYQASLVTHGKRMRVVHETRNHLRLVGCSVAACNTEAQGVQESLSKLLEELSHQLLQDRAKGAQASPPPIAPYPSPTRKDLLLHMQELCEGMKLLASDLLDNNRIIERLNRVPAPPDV
# [10] = molecular target: T4, Inhibitor of nuclear factor kappa-B kinase subunit epsilon (Homo sapiens); details: at 1 µM
# [11] = molecular target: T5, Serine/threonine-protein kinase Nek1 (Homo sapiens) (UniProt Q96PY6); details: at 0.1 µM
# T5 sequence (whole entry): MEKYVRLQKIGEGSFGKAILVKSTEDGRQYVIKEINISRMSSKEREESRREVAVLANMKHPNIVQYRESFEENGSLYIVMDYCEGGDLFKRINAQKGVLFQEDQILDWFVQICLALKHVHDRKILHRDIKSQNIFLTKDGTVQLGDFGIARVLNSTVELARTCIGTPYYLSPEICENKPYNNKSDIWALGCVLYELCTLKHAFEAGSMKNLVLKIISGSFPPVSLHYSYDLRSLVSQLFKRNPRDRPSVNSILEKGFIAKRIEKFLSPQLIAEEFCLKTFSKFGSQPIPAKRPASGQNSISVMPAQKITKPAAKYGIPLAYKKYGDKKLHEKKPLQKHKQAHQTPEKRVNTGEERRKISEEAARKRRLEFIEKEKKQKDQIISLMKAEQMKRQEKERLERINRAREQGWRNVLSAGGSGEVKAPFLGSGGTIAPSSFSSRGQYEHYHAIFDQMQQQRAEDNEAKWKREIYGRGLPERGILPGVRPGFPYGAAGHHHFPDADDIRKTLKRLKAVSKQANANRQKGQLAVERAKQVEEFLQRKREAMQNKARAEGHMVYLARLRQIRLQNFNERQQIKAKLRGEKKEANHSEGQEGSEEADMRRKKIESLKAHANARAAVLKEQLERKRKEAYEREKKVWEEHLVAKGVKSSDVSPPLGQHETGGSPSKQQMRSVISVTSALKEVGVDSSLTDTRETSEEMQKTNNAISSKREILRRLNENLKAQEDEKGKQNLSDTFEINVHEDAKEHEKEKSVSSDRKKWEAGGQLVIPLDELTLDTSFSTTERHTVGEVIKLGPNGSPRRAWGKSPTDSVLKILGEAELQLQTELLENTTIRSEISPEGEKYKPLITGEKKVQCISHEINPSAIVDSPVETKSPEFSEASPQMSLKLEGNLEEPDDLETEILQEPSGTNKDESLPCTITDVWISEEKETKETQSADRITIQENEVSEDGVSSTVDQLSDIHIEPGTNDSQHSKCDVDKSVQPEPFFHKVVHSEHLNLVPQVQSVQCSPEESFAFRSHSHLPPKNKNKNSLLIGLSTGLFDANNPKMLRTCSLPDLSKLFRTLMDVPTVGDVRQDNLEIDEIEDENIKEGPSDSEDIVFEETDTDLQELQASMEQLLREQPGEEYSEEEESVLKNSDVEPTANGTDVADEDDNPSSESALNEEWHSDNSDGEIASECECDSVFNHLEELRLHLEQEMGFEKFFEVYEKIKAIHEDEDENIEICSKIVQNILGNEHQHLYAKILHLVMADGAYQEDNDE
# [12] = molecular target: T5, Serine/threonine-protein kinase Nek1 (Homo sapiens); details: at 1 µM
# [13] = molecular target: T6, Serine/threonine-protein kinase Nek2 (Homo sapiens) (UniProt P51955); details: at 0.1 µM
# T6 sequence (whole entry): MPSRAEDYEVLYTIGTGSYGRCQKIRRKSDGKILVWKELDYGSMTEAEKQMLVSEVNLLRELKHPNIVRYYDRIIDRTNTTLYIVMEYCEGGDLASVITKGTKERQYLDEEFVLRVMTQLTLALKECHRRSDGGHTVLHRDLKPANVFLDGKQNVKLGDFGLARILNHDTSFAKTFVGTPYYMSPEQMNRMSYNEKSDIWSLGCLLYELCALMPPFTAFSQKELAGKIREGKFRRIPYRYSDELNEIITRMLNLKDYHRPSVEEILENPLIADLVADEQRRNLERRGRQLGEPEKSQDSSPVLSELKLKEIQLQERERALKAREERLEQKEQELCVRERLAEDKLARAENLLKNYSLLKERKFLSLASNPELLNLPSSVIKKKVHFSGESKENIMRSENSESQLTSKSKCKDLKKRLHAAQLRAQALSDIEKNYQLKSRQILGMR
# [14] = molecular target: T6, Serine/threonine-protein kinase Nek2 (Homo sapiens); details: at 1 µM
# [15] = molecular target: Serine/threonine-protein kinase Nek6 (Homo sapiens) (UniProt Q9HC98); details: at 0.1 µM
# Serine/threonine-protein kinase Nek6 (Homo sapiens), sequence (Q9HC98 whole entry): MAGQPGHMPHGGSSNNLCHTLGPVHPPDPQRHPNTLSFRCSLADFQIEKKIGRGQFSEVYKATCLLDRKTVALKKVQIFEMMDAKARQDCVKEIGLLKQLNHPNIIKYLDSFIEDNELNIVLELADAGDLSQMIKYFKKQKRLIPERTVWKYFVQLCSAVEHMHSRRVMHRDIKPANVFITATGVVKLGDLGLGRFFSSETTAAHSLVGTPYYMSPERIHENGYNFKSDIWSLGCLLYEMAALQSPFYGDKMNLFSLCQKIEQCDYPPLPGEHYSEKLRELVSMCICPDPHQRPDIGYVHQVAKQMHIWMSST
# [16] = molecular target: Serine/threonine-protein kinase Nek6 (Homo sapiens) (UniProt Q9HC98); details: at 1 µM
# [17] = molecular target: Serine/threonine-protein kinase Nek7 (Homo sapiens) (UniProt Q8TDX7); details: at 0.1 µM
# Serine/threonine-protein kinase Nek7 (Homo sapiens), sequence (Q8TDX7 whole entry, looked up): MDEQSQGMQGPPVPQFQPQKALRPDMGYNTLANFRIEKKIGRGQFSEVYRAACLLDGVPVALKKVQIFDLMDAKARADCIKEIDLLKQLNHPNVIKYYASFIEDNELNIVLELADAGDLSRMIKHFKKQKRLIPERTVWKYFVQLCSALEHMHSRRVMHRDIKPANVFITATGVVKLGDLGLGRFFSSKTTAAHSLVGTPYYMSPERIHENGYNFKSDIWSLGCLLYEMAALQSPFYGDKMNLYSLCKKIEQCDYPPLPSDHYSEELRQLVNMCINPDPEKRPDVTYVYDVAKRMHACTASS
# [18] = molecular target: Serine/threonine-protein kinase Nek7 (Homo sapiens) (UniProt Q8TDX7); details: at 1 µM
# [19] = molecular target: T7, Serine/threonine-protein kinase Nek9 (Homo sapiens) (UniProt Q8TD19); details: at 0.1 µM;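 also: reported value is the mean percent inhibition of NEK9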
# T7 sequence (whole entry): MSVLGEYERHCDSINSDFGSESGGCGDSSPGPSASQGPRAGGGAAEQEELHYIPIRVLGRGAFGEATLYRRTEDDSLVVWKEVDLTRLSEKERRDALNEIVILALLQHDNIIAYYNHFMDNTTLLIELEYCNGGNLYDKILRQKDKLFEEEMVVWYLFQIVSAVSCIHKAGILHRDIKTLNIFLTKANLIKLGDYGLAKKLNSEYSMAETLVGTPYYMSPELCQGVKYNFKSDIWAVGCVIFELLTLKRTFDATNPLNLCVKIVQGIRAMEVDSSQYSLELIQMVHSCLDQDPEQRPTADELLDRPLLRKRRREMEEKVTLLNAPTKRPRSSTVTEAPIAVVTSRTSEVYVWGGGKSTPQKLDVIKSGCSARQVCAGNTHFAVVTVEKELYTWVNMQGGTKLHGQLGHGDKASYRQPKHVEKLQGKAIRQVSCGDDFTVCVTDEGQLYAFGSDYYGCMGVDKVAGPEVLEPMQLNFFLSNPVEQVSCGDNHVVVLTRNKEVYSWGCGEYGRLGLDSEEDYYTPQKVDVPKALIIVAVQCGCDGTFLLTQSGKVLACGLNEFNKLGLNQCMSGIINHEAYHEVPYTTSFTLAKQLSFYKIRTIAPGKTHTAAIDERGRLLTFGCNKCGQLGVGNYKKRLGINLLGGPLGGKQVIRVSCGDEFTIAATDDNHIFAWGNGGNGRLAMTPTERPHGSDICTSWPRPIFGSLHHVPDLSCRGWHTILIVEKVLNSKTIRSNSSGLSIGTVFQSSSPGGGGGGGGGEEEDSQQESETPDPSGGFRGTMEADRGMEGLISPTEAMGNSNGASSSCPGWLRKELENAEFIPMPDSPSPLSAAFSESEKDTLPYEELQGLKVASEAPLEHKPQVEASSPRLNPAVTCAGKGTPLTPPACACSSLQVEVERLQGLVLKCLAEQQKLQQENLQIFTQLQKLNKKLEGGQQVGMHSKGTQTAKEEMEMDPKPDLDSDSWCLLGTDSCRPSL
# Sphingosine kinase 1 (Homo sapiens), sequence (Q9NYA1 whole entry): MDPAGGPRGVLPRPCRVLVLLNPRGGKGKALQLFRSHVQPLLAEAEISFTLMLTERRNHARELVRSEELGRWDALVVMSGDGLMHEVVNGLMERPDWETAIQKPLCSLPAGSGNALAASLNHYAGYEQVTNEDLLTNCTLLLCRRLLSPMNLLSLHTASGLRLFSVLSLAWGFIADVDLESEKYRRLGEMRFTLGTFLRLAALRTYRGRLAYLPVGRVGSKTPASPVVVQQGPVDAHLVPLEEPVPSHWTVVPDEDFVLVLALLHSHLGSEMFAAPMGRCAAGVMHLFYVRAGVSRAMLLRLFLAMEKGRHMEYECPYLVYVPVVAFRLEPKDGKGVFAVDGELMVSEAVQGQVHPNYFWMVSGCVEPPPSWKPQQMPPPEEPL
structure (smiles),measurement,setting,value
[O-][S+]1CCN(Cc2ccc(-c3ccc4ncnc(Nc5ccc(OCc6ccccc6)c(F)c5)c4c3)o2)CC1,inhibition,[1],-3.44%
same,inhibition,[2],0.02%
same,inhibition,[3],-1.48%
same,inhibition,[4],1.56%
same,inhibition,[5],1.7%
same,inhibition,[6],1.1%
same,inhibition,[7],4.51%
same,inhibition,[8],-0.14%
same,inhibition,[9],3.11%
same,inhibition,[10],1.45%
same,inhibition,[11],1.95%
same,inhibition,[12],2.41%
same,inhibition,[13],3.45%
same,inhibition,[14],3.23%
same,inhibition,[15],1.87%
same,inhibition,[16],-0.69%
same,inhibition,[17],2.33%
same,inhibition,[18],2.07%
same,inhibition,[19],5.9%
